Test results as given in PubChem BioAssay AID1159580 (chemical genetic matrix, 2015).
Out of some 5,500 compounds screened, about 2,000 (36%) were called active. About 18% were inconclusive and are not listed. Rule as the data show it: active = normalized growth mostly below about 0.91 (no sharp cut-off); inconclusive = no clear call, values can overlap the other calls; inactive = mostly above about 0.92. Some of the results follow. Where a SMILES comes first, the peptide text is derived from it.

Test: chemical genetic growth profiling, strain panel (AID 1159580);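 also: tested at 20 µM; growth read once vehicle control cultures reached saturation at 30 °C; 1 = growth at the plate median or of vehicle wells; lower values mean less growth of the strain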
Conditions: growth OD

Measured: normalized growth

NCCCCC(N)C(=O)NC(Cc1ccc(O)cc1)C(=O)NC(CCCCN)C(=O)O (stereo not drawn) (H-Lys-Tyr-Lys-OH; configuration not given here)
inactive: S. cerevisiae deletion strains, locus YAL013W, strain DEP1, active compounds read low 1.01 | S. cerevisiae deletion strains, locus YBR021W, strain FUR4, active compounds read low 1 | S. cerevisiae deletion strains, locus YBR229C, strain ROT2, active compounds read low 1.01 | S. cerevisiae deletion strains, locus YCL029C, strain bik1, active compounds read low 0.983 | S. cerevisiae deletion strains, locus YDL035C, strain GPR1, active compounds read low 1.01 | S. cerevisiae deletion strains, locus YDL074C, strain BRE1, active compounds read low 1.06 | S. cerevisiae deletion strains, locus YDL101C, strain DUN1, active compounds read low 1.02 | S. cerevisiae deletion strains, locus YDL134C, strain PPH21, active compounds read low 1.01 | S. cerevisiae deletion strains, locus YDL185W, strain tfp1, active compounds read low 0.971 | S. cerevisiae deletion strains, locus YDL192W, strain arf1, active compounds read low 0.984 | S. cerevisiae deletion strains, locus YDR101C, strain arx1, active compounds read low 1.01 | S. cerevisiae deletion strains, locus YDR150W, strain NUM1, active compounds read low 0.999 | S. cerevisiae deletion strains, locus YDR162C, strain NBP2, active compounds read low 1.04 | S. cerevisiae deletion strains, locus YDR318W, strain mcm21, active compounds read low 0.983 | S. cerevisiae deletion strains, locus YDR388W, active compounds read low 1.01 | S. cerevisiae deletion strains, locus YDR502C, strain sam2, active compounds read low 1 | S. cerevisiae deletion strains, locus YEL061C, strain CIN8, active compounds read low 0.996 | S. cerevisiae deletion strains, locus YER110C, active compounds read low 0.987 | S. cerevisiae deletion strains, locus YER155C, strain BEM2, active compounds read low 0.985 | S. cerevisiae deletion strains, locus YER167W, strain BCK2, active compounds read low 0.995 | S. cerevisiae deletion strains, locus YGL078C, strain dbp3, active compounds read low 0.988 | S. cerevisiae deletion strains, locus YGL086W, strain mad1, active compounds read low 0.963 | S. cerevisiae deletion strains, locus YGL248W, strain PDE1, active compounds read low 1.01 | S. cerevisiae deletion strains, locus YGR078C, strain PAC10, active compounds read low 1.04 | S. cerevisiae deletion strains, locus YGR135W, strain pre9, active compounds read low 0.999 | S. cerevisiae deletion strains, locus YGR229C, strain SMI1, active compounds read low 1.05 | S. cerevisiae deletion strains, locus YGR252W, strain gcn5, active compounds read low 0.958 | S. cerevisiae deletion strains, locus YHR030C, strain SLT2, active compounds read low 0.996 | S. cerevisiae deletion strains, locus YHR079C, strain IRE1 (second series), active compounds read low 1 | S. cerevisiae deletion strains, locus YHR094C, strain hxt1, active compounds read low 0.982 | S. cerevisiae deletion strains, locus YHR129C, strain ARP1, active compounds read low 1.01 | S. cerevisiae deletion strains, locus YHR200W, strain rpn10, active compounds read low 0.984 | S. cerevisiae deletion strains, locus YIL066C, strain RNR3, active compounds read low 1.02 | S. cerevisiae deletion strains, locus YIL073C, strain SPO22, active compounds read low 0.948 | S. cerevisiae deletion strains, locus YIR030C, strain dcg1, active compounds read low 0.995 | S. cerevisiae deletion strains, locus YJL095W, strain BCK1, active compounds read low 1.07 | S. cerevisiae deletion strains, locus YJL134W, strain LCB3, active compounds read low 0.997 | S. cerevisiae deletion strains, locus YJL168C, strain set2, active compounds read low 1.02 | S. cerevisiae deletion strains, locus YJL187C, strain SWE1 (second series), active compounds read low 1.01 | S. cerevisiae deletion strains, locus YJR043C, strain POL32, active compounds read low 0.996 | S. cerevisiae deletion strains, locus YJR075W, strain HOC1, active compounds read low 1.1 | S. cerevisiae deletion strains, locus YKL009W, strain mrt4, active compounds read low 0.958 | S. cerevisiae deletion strains, locus YKL068W, active compounds read low 0.987 | S. cerevisiae deletion strains, locus YKL085W, strain MDH1 (second series), active compounds read low 1.04 | S. cerevisiae deletion strains, locus YKL085W, strain MDH1, active compounds read low 1.04 | S. cerevisiae deletion strains, locus YKL190W, strain CNB1, active compounds read low 1.01 | S. cerevisiae deletion strains, locus YKR001C, strain vps1, active compounds read low 0.979 | S. cerevisiae deletion strains, locus YLR039C, strain RIC1, active compounds read low 1.04 | S. cerevisiae deletion strains, locus YLR058C, strain SHM2, active compounds read low 0.999 | S. cerevisiae deletion strains, locus YLR102C, strain apc9, active compounds read low 1 | S. cerevisiae deletion strains, locus YLR262C, strain YPT6, active compounds read low 1 | S. cerevisiae deletion strains, locus YLR268W, strain sec22, active compounds read low 1.01 | S. cerevisiae deletion strains, locus YLR330W, strain CHS5, active compounds read low 0.987 | S. cerevisiae deletion strains, locus YLR342W, strain FKS1 (second series), active compounds read low 1.01 | S. cerevisiae deletion strains, locus YLR371W, strain rom2, active compounds read low 0.983 | S. cerevisiae deletion strains, locus YLR418C, strain cdc73, active compounds read low 1.04 | S. cerevisiae deletion strains, locus YML016C, strain PPZ1, active compounds read low 1 | S. cerevisiae deletion strains, locus YML032C, strain rad52, active compounds read low 0.976 | S. cerevisiae deletion strains, locus YML124C, strain tub3, active compounds read low 0.99 | S. cerevisiae deletion strains, locus YMR078C, strain ctf18, active compounds read low 0.982 | S. cerevisiae deletion strains, locus YMR223W, strain ubp8, active compounds read low 0.981 | S. cerevisiae deletion strains, locus YMR263W, strain SAP30, active compounds read low 1.05 | S. cerevisiae deletion strains, locus YMR307W, strain GAS1, active compounds read low 1.07 | S. cerevisiae deletion strains, locus YNL067W, strain RPL9B, active compounds read low 1.04 | S. cerevisiae deletion strains, locus YNL128W, strain TEP1, active compounds read low 1.05 | S. cerevisiae deletion strains, locus YNL153C, strain GIM3, active compounds read low 1.05 | S. cerevisiae deletion strains, locus YNL233W, strain BNI4, active compounds read low 1.04 | S. cerevisiae deletion strains, locus YNL250W, strain rad50, active compounds read low 0.981 | S. cerevisiae deletion strains, locus YNL271C, strain bni1, active compounds read low 0.99 | S. cerevisiae deletion strains, locus YNL298W, strain CLA4, active compounds read low 0.987 | S. cerevisiae deletion strains, locus YNL307C, strain MCK1, active compounds read low 0.993 | S. cerevisiae deletion strains, locus YNL322C, strain KRE1, active compounds read low 0.998 | S. cerevisiae deletion strains, locus YNR052C, strain pop2, active compounds read low 0.99 | S. cerevisiae deletion strains, locus YOL006C, strain TOP1, active compounds read low 1.06 | S. cerevisiae deletion strains, locus YOL012C, strain htz1 0.771 | S. cerevisiae deletion strains, locus YOL147C, strain pex11, active compounds read low 0.995 | S. cerevisiae deletion strains, locus YOR061W, strain CKA2, active compounds read low 1.01 | S. cerevisiae deletion strains, locus YOR069W, strain VPS5, active compounds read low 1 | S. cerevisiae deletion strains, locus YOR136W, strain idh2, active compounds read low 0.998 | S. cerevisiae deletion strains, locus YOR144C, strain elg1, active compounds read low 0.989 | S. cerevisiae deletion strains, locus YOR184W, strain ser1, active compounds read low 0.966 | S. cerevisiae deletion strains, locus YOR316C, strain cot1, active compounds read low 0.99 | S. cerevisiae deletion strains, locus YPL055C, strain LGE1, active compounds read low 1.11 | S. cerevisiae deletion strains, locus YPL241C, strain CIN2, active compounds read low 1 | S. cerevisiae deletion strains, locus YPR119W, strain clb2, active compounds read low 0.998 | S. cerevisiae deletion strains, locus YPR141C, strain kar3, active compounds read low 1 | S. cerevisiae deletion strains, locus YPR163C, strain tif3, active compounds read low 0.982 | S. cerevisiae deletion strains, locus YPR167C, strain met16, active compounds read low 0.997 | S. cerevisiae deletion strains, strain wtn01, active compounds read low 1.03 | S. cerevisiae strains, strain wild type, active compounds read low 1.01
